# Tested on: PXR homodimer (NR concentration 270 nM)
# Test: PBM binding z-score (relative to random genomic background probes); higher = stronger binding; sequences stand for … in GC…GCGATTGACAGCGTAGAATGAAGG
# Summary of the method: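 The probes on custom Agilent 4×180K protein-binding microarrays were double-stranded, with 34-nt variable regions bearing direct-repeat seeds, single-nucleotide variants, half-site ablations and random human genomic background sequences. Incubation lasted 1 h with ligand-free nuclear receptor dimers in PBS pH 7.4, 2% milk, 0.02% Triton X-100, 1 mM DTT, 0.2 mg/mL BSA and 0.4 mg/ml salmon testes DNA. Antibodies against each partner (one per run) detected bound dimers, and fluorescence scans were regression-normalized. Binding z-scores take the random background probes as reference.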
row,Sequence,PBM binding z-score
1,TCGAGTAGGTTAGGGGCATGCAGAATGGCGTCGA,-0.44
2,TCATATAGGTGAAGGTGAAAGTCGAACGATATGA,0.0381
3,GCGACCGGGGCAAAGCAGGTTACCATAAGGTTGG,-0.433
4,CAGACTGGGGCAAGGTTACCATAACGCACAGCCA,-0.134
5,CCTAGTTGGTCTAGGTCACACACGCTATAGGTAC,0.764
6,ATATGTAGGTTATCGGGTCATTCCGTTTGCGCAT,1.27
7,CCTAACAGGCCAATCTGGGTCACTCAAGGCTTGA,0.00111
8,CCTAGCAGGCCAGGGTCACTCGAGCATTTCGCTT,-0.255
9,CAAACTAGGTCGCGAAAGGTCAAAGTCGAATGAC,2.13
10,ACTAGTTGGTCAGCCGAGGTCACACACAATTCGG,2.13
11,TCTTGTAGATCAATAGAGATTAAGAAAGTGCGCT,0.261
12,ACTAGTTGGTCAGCTGAGGTCAGACACAATTCGG,0.813
13,AGAACGAGGGCACGCTGAGTTGATAGAAGAGTAG,-0.0963
14,ACTCGGAGGCCAAAGGTCAGAGCTACGCCAGTGA,-0.00137
15,TATACAGCGTCAAAGGCCAGAGTACGAATGTCGA,-0.0905
16,AGAACGAGGGCACGCTTAGTTGATAGCAGAGTAG,-0.259
17,GCTTACGGGTCAAAGCTTATAGCATGAATAGAAT,-0.218
18,TGTCAAAGTTCAAAGGTAACATAAGTATCCACAC,4.18
19,AGTCAAAGTTCATCTAGGTACCGTAAGATATGCT,5.43
20,CCTAGTTGGTCAAGGTCACACAAGCTATAGGTAC,2.97

row,Sequence,PBM binding z-score
1,ATATGTAGGTTATCGGGACATTCAGTTTGCGCAT,1.45
2,CCTCACGGGTCAAGGTTATAGCACGGGTGGTACG,0.458
3,TCATATTGGTAAACAGGTGAAAGTCCGTAAGTTA,0.511
4,CTCGAAAGGTCGGTCGAGGTGAGTATACGGATAA,-0.312
5,CGTCCAAGGTCATAGGAGGTCAGTTAAGACAGAT,4.13
6,GATACAGGGTCAGCTAGAGGCCAGAGTTTGGAAA,0.149
7,GCTAGTTGGTCAGTAAAAGGTCACACATCGGTCG,1.49
8,TCATATAGGTAAAAGGTGGAAGTCGGTGTGGTAA,0.623
9,GCAGACAGGTGAAACGCAGGAAACTCAGGGTGGC,-0.338
10,CCTGCTAGATCAATGGTCAGCTAAAGCAGCTCGC,-0.691
11,GTACCAGGGTGAATAGGTCGTTGATGAGTAGGCG,0.246
12,TCATATAGGTCAATGCTAGGTGAAAGTCCGATCT,0.347
13,GCTAGCTGGCCATTTGGGTCACTCAATGACGGGC,-0.751
14,TCATATAGGTAAACGTGAAAGTCGAACGATATGA,0.576
15,CAAACTAGGTCAAAGGTCTAAGTCGAGCCAACCA,0.0192
16,GCTTACGGGTCATAGGTTATAGCATGAATAGAAT,0.0944
17,CAAACTAGGTCACGAAAGGTCAAAGACGAATGAC,2.93
18,CGTCCCAGGTCAATGCTAGGTCAGTGAAAGCATT,0.306
19,TCTCGGAGGACACGAACGGTCAGAGCTCGACATC,-0.654
20,CCGACTGGGGCATAATGTTACCATAAGCCAGCCC,-0.468

# From the supplement of paper PMC6555819
